HCV NS3h FP = blocks HCV NS3 helicase binding to DNA; NS3h Cy5-dT15 DNA binding, fluorescence polarization; inhibition, % at 100 µM; 16,000 compounds, 1.6% hits; AID 687043;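 active means inhibition above the average over every tested compound plus 3 SD, cut at about 40% in these data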
Cy5 interf NS3h = Cy5 fluorescence interference, HCV helicase counter-screen. Cy5-dT15 DNA with NS3h; actives lie on both sides; signal over control mean, under 1 quenches. fluorescence interference ratio at 100 µM. 16,000 compounds, 6% hits;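 active means compound fluorescence over control fluorescence at most 0.8, a quencher, or at least a set upper limit, an enhancer; inactive means ratio between 0.8 and the set upper limit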
Numbers without * were called inactive. A selection: hits, their analogues and other compounds. The true share with any hit is near 6.8%.

SMILES | HCV NS3h FP | Cy5 interf NS3h
CCSc1nnc(NC(=O)c2ccc(Br)o2)s1 | 10 | 0.77*
Nc1cc[n+](CC(=O)c2ccccc2)cc1 | -14 | 0.77*
CCOC(=O)c1sc(NC(=O)c2nn3c(c2Cl)NC(c2cccs2)CC3C(F)(F)F)c(C(=O)OCC)c1C (stereo not given) | 16 | 1
O=C(CC1S/C(=N/N=C\c2ccccc2)NC1=O)Nc1ccccc1F (stereo not given) | -8 | 1.2*
COC(=O)c1ccccc1NC(=O)c1cnn2c(C(F)(F)F)cc(-c3ccc(OC)c(OC)c3)nc12 | 12 | 0.68*
COc1ccc(N(CC(=O)NCCc2ccc(OC)c(OC)c2)S(=O)(=O)c2ccc(OC)c(OC)c2)cc1 | 24 | 1.2*
COc1ccc2c(c1[N+](=O)[O-])CCC/C2=N\OC(=O)c1ccccc1SC | 3 | 0.63*
CCOc1ccc(N(CC(=O)N2CCCC2)S(=O)(=O)c2ccc(SC)cc2)cc1 | 10 | 1
O=C1NC(=O)C(=Cc2ccccc2OCc2ccccc2F)C(=O)N1 | 18 | 0.94
Cc1ccc(COc2ccccc2C=C2C(=O)NC(=S)NC2=O)cc1 | 19 | 0.95
C=CCN1C(=O)/C(=C\c2cc(Cl)c(OCc3ccccc3F)c(OC)c2)SC1=S | 3 | 1
Cc1ccc(-c2ccc(C=C3C(=O)NC(=O)NC3=O)o2)c([N+](=O)[O-])c1 | 41* | 0.72*
Cc1[nH]c2ccccc2c1/C=N\NC(=O)c1cccc([N+](=O)[O-])c1 | -2 | 0.63*
CC(=O)N1c2ccccc2CC(N2CCCCC2)c2ccccc21 (stereo not given) | 9 | 0.76*
Cn1c(-n2c(CCCN3C(=O)c4ccccc4C3=O)nc3ccccc3c2=O)nc2ccccc21 | 12 | 0.67*
CC1CCN(Cn2cnn(CN3CCC(C)CC3)c2=S)CC1 | 5 | 0.98
Cc1ccc(NC(=O)C2C(c3ccccc3)=C2c2ccccc2)c(C)c1 | -3 | 1
COc1ccc(S(=O)(=O)NC(C)C2C3CC4CC(C3)CC2C4)cc1 (stereo not given) | 8 | 0.98
Clc1cccc(Nc2nc3c(s2)CCCC3)c1 | 16 | 0.76*
CCOc1ccc(C(CC(=O)c2ccccc2)Nc2ccc(Cl)cc2)cc1 (stereo not given) | 11 | 0.97
Cc1ccc(NCCC(=O)c2cccc([N+](=O)[O-])c2)cc1Cl | 9 | 1
CC(C)C(=O)Nc1ccc2oc(-c3ccc(Cl)cc3)nc2c1 | 10 | 0.5*
Cc1cc(OCC(=O)Nc2ccccc2[N+](=O)[O-])cc(C)c1Cl | 17 | 0.73*
Cc1cc(C)c(NC(=O)C(C)Sc2ncn[nH]2)c(C)c1 (stereo not given) | 0 | 0.94
O=C(c1ccccc1C(F)(F)F)N1CCOCC1 | -8 | 1.1
SMILES | HCV NS3h FP | Cy5 interf NS3h
O=C(Nc1cccc(C(F)(F)F)c1)c1ccccc1[N+](=O)[O-] | 6 | 0.86
CCOc1ccc(NC(=O)CN(c2ccc(C)cc2)S(=O)(=O)c2ccc(SC)cc2)cc1 | 13 | 0.88
COc1ccc(C2C(C(=O)OC(C)C)=C(C)N=c3s/c(=C\c4ccc5c(c4)OCO5)c(=O)n32)cc1 (stereo not given) | 2 | 1
COc1ccc(-c2nc(-c3ccc(O)cc3)[nH]c2-c2ccc(OC)cc2)cc1 | 7 | 0.73*
CC1=C(C(=O)Nc2ccccc2C)C(c2ccc(C(C)C)cc2)NC(=O)N1 (stereo not given) | 0 | 1.1
Cc1cc(/C=C2\SC(=S)NC2=O)c(C)n1-c1cccc([N+](=O)[O-])c1 | 6 | 0.91
CC(=O)Nc1ccccc1NC(=O)c1ccc(Cl)cc1 | 5 | 1.1
COc1ccc(/C=C(\C#N)C(=O)Nc2ccc(F)cc2)c(C)c1 | 8 | 0.99
O=C(Cc1ccc(Br)cc1)NCC1CCCO1 (stereo not given) | -12 | 1.1
O=C1OC(c2ccc(F)cc2)=N/C1=C\c1ccc(Cl)cc1 | 0 | 1.1
Cc1cccc(-n2c(O)c(C3=c4ccccc4=NC3=O)sc2=O)c1 | 4 | 0.92
Cc1cc(O)cc(O)c1/C=N\NC(=O)/C(=C\c1ccc2c(c1)OCO2)NC(=O)c1ccccc1 | -1 | 0.99
CS(=O)(=O)N1CCN(C(=O)c2ccccc2F)CC1 | 8 | 0.7*
COCCCNC(=O)c1ccc(CN(c2ccccc2)S(C)(=O)=O)cc1 | 8 | 0.79*
O=C(CCN1C(=O)c2ccccc2C1=O)NCc1ccccn1 | 7 | 0.97
O=C1C(=O)N(Cc2ccc(F)cc2)c2ccc(Br)cc21 | 3 | 0.93
O=C1/C(=C/c2cccc([N+](=O)[O-])c2)SC(=S)N1C1CCS(=O)(=O)C1 (stereo not given) | 15 | 0.35*
CC(=O)Nc1ccc(NC(=O)c2ccc(C(F)(F)F)cc2)cc1 | 12 | 0.76*
NC(=O)c1ccc(NC(=O)CCC(=O)O)cc1 | 1 | 1.1
O=C1NC(=O)N(Cc2ccccc2)C(=O)/C1=C/c1cccs1 | 25 | 0.83
Cc1ccc(C(C)C)c(OCCNC(=O)Cc2cccc3ccccc23)c1 | 7 | 0.98
O=C(Cc1cccs1)Nc1cccc(C(F)(F)F)c1 | 5 | 1
CC1=NN(c2cccc(C(=O)O)c2)C(=O)/C1=C\c1ccc(-c2cc([N+](=O)[O-])ccc2C)o1 | 8 | 0.97
O=S(=O)(c1ccc2c(c1)Cc1cc(S(=O)(=O)n3cnc4ccccc43)ccc1-2)n1cnc2ccccc21 | 9 | 0.64*
O=C(Nc1ccc(-c2nc3ccccc3o2)c(O)c1)c1ccc(-c2ccccc2)cc1 | 4 | 0.92
SMILES | HCV NS3h FP | Cy5 interf NS3h
O=C(Nc1ccccc1C(=O)N1CCOCC1)c1ccc([N+](=O)[O-])cc1 | 0 | 0.96
Cc1cc(C(C)(C)C)ccc1OC(=O)Nc1ccccc1 | 5 | 1
O=C(c1ccc(S(=O)(=O)N2CCCC2)cc1)N1CCN(c2ccccc2)CC1 | 4 | 0.91
O=C(Cc1ccccc1)Nc1ccc2oc(-c3ccc(Cl)cc3Cl)nc2c1 | -36 | 1.3*
O=C1NN(c2ccccc2)C(=O)/C1=C/c1cccc(Cl)c1Cl | 47* | 0.99
COc1cc(C2CC(C(F)(F)F)n3ncc(C(=O)N4CCN(Cc5ccccc5)CC4)c3N2)cc(OC)c1OC (stereo not given) | 5 | 1
CCOc1cc(C=O)cc(I)c1OCc1ccccc1Cl | 9 | 0.64*
Cc1ccc(NC(=O)c2ccc(OCc3ccccc3)cc2)c([N+](=O)[O-])c1 | 16 | 1
COc1ccc(NC(=O)CN(c2ccc(OC)cc2)S(C)(=O)=O)cc1 | 7 | 1
CCCC(=O)Oc1ccc2c(=O)c(-c3ccccc3OC)coc2c1 | 13 | 0.98
O=C(Nc1nc2ccccc2n1Cc1ccc(Cl)cc1)c1ccccc1 | 23 | 0.74*
CCOc1ccccc1NC(=O)c1c(NC(=O)c2cccs2)sc2c1CCCC2 | 41* | 1
CCOC(=O)N/N=C(/C)C12CC3CC(CC(C3)C1)C2 | -2 | 1.1
CCc1ccccc1NS(=O)(=O)c1cccc([N+](=O)[O-])c1 | 7 | 0.97
O=C1C2C3C=CC(C3)C2C(=O)N1/N=C\c1ccc(-c2ccc(Cl)c([N+](=O)[O-])c2)o1 (stereo not given) | 14 | 0.86
CS(=O)(=O)N1CCN(Cc2ccncc2)CC1 | -12 | 0.68*
CCOC(=O)c1c(NC(=O)c2cc3n(n2)C(C(F)(F)F)CC(c2ccco2)N3)sc(C)c1C (stereo not given) | 6 | 0.75*
CCOc1cccc(C(=O)Nc2nnc(-c3cccc(OCC)c3)s2)c1 | -7 | 1.1

Compound activity (PubChem BioAssay)
